Laboratory results taken from PubChem BioAssay (EPA / NIEHS).
“And” between values parts separate entries of the source, which are not always exact repeats. Equal entries are not always repeated. Records with an inconclusive call do not appear. Where a structure was tested more than once in an assay, its records may differ in their call. The source made the active and inactive calls. The calls were made as follows, unless noted: active = hit-call score of the fitted dose curve at least 0.9, where 1 is the maximum; inconclusive = response in the unintended direction; inactive = score below 0.9.

Experiments:
[1] = BSK_4H_Eotaxin3: BioMAP Diversity Plus: 4H Assay for Eotaxin 3 Biomarker Activity (AID 2283000; active = hit-call score of the fitted dose curve at least 0.9, where 1 is the maximum; inactive = score below 0.9;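 as to outcome: CCL26 protein level quantified by ELISA in parallel with SRB cytotoxicity check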); conditions: primary human endothelial cells (HUVEC); actives raise or lower the signal
Outline: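 Endothelial primary cells (human umbilical vein) exposed to compound for 24 h. ELISA detection of Eotaxin-3.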

[2] = biological target: human Peroxisome Proliferator-activated Receptor alpha (PPARa), PPARA (gene 5465) (UniProt Q07869); test: ATG_PPARa_TRANS: Attagene TRANS-FACTORIAL HepG2 Assay for human Peroxisome Proliferator-activated Receptor alpha (PPARa) (AID 2283001);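 as to AC50: potency for gain of reporter signal over DMSO so agonist or activator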
Outline: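 HepG2 cells transiently transfected with multiplexed GAL4-UAS reporters driven by exogenous chimeric NR-Gal4 proteins; reporter mRNA measured after 24 h dosing. Read-out by RT-PCR, 6-FAM labelling, HpaI digestion and capillary electrophoresis; gain of signal versus DMSO.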

[3] = biological target: human Peroxisome Proliferator-activated Receptor delta (PPARd), PPARD (gene 5467) (UniProt Q03181); test: ATG_PPARd_TRANS: Attagene TRANS-FACTORIAL HepG2 Assay for human Peroxisome Proliferator-activated Receptor delta (PPARd) (AID 2283002)
Outline: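 Fluorescence from capillary electrophoresis of labelled RT-PCR reporter fragments gives the signal; DMSO sets baseline. Cells: HepG2 transiently carrying GAL4-UAS reporter units plus chimeric nuclear receptor-Gal4 proteins, exposed to chemicals for 24 h.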

[4] = read-out: Intercellular Adhesion Molecule 1 (ICAM1), ICAM1 (gene 3383); test: BSK_3C_ICAM1: BioMAP Diversity Plus: 3C Assay for Intercellular Adhesion Molecule 1 (ICAM1) Biomarker Activity (AID 2283003; active = hit-call score of the fitted dose curve at least 0.9, where 1 is the maximum; inactive = score below 0.9); conditions: primary human endothelial cells (HUVEC); actives raise or lower the signal
Outline: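 ICAM-1 levels measured by ELISA after HUVEC cultures in the 3C system had been dosed for 24 h. Gain or loss of signal relative to DMSO was fitted in both directions.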

[5] = BSK_3C_Proliferation: Cell Proliferation Assessment in the BioMAP Diversity Plus: 3C Assay (AID 2283006; active = hit-call score of the fitted dose curve at least 0.9, where 1 is the maximum; inactive = score below 0.9;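 as to AC50: potency may reflect either rise or fall in cell number versus DMSO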); conditions: primary human endothelial cells (HUVEC)
Outline: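 Read-out is total protein by SRB absorbance at 560 nm, taken as a proxy for relative cell number. Primary human umbilical vein endothelium cultured below confluence was dosed for 48 h, TCA-fixed and SRB-stained; curves were fitted bidirectionally versus DMSO.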

[6] = biological target: Peroxisome proliferator-activated receptor gamma (Homo sapiens) (UniProt P37231); test: ATG_PPARg_TRANS: Attagene TRANS-FACTORIAL HepG2 Assay for human Peroxisome Proliferator-activated Receptor-gamma (PPARg) (AID 2283007)
Outline: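 Twenty-four hours after chemical dosing of transiently transfected HepG2 cells, isolated RNA was converted to cDNA, reporter sequences amplified and 6-FAM-labelled, then HpaI-digested and analysed by capillary electrophoresis. Signal increase against DMSO was fitted.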

[7] = biological target: Nuclear receptor subfamily 1 group I member 2 (Homo sapiens) (UniProt O75469); test: ATG_PXR_TRANS: Attagene TRANS-FACTORIAL HepG2 Assay for human Pregnane X Receptor (PXR) (AID 2283008)
Outline: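 HepG2 cells transiently transfected with GAL4-UAS reporter units and PXR-Gal4 chimera, exposed 24 h. Reporter mRNA quantified by RT-PCR, fluorescent labelling, HpaI digestion and capillary electrophoresis; gain of signal vs DMSO.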

[8] = biological target: human RAR-related Orphan Receptor gamma (RORg), RORC (gene 6097) (UniProt P51449); test: ATG_RORg_TRANS: Attagene TRANS-FACTORIAL HepG2 Assay for human RAR-related Orphan Receptor gamma (RORg) (AID 2283011)
Outline: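 Activity is scored as increase in GAL4-UAS reporter mRNA over DMSO, detected by fluorescent RT-PCR and capillary electrophoresis in HepG2 cells transiently expressing a RORg-Gal4 chimera, 24 h after dosing.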

[9] = biological target: human Retinoic Acid Receptor beta (RARb), RARB (gene 5915) (UniProt P10826); test: ATG_RARb_TRANS: Attagene TRANS-FACTORIAL HepG2 Assay for human Retinoic Acid Receptor beta (AID 2283004)
Outline: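 HepG2, transient MRTU transfection, NR–Gal4 chimera, 24 h treatment; RT-PCR plus CE fluorescence detection of reporter mRNA; gain of signal vs DMSO.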

[10] = biological target: human Retinoic Acid Receptor gamma (RARg), RARG (gene 5916) (UniProt P13631); test: ATG_RARg_TRANS: Attagene TRANS-FACTORIAL HepG2 Assay for human Retinoic Acid Receptor gamma (RARg) (AID 2283009);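 as to AC50: AC50 is for reporter induction above DMSO meaning RARg activation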
Outline: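 Transient transfection of HepG2 with multi-reporter constructs, then 24 h chemical treatment. Total RNA isolated, reverse-transcribed, PCR-amplified, fluorescently labelled and resolved by capillary electrophoresis; activity scored as mRNA induction versus DMSO.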

human Peroxisome Proliferator-activated Receptor alpha (PPARa), PPARA (gene 5465), sequence (Q07869 whole entry, looked up, the tested form may be a part): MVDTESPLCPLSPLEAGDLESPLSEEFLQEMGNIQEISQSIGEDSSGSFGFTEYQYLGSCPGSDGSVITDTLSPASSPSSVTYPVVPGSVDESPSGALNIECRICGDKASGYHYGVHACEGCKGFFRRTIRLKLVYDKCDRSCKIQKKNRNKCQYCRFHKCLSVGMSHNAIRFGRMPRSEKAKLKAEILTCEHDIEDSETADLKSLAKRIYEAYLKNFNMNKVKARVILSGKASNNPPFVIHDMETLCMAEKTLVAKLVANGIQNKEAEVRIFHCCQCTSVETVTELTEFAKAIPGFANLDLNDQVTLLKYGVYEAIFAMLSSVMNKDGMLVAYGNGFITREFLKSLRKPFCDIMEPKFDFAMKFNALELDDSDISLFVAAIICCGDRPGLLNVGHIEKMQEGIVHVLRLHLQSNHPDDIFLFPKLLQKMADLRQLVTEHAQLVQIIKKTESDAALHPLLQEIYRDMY
human Retinoic Acid Receptor gamma (RARg), RARG (gene 5916), sequence (P13631 whole entry, looked up): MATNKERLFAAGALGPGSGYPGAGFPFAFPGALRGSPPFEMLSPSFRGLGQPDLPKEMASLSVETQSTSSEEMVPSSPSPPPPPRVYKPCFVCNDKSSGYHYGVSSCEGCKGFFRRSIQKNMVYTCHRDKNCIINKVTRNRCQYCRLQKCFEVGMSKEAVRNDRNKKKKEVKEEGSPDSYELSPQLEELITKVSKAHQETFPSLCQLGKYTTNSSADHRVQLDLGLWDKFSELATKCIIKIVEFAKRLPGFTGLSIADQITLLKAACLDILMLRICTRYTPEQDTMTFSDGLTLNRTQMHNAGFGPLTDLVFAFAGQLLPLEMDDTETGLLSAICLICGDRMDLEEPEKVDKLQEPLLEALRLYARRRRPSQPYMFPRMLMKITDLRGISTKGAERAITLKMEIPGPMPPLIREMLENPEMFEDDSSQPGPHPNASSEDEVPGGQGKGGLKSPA
human RAR-related Orphan Receptor gamma (RORg), RORC (gene 6097), sequence (P51449 whole entry, looked up, the tested form may be a part): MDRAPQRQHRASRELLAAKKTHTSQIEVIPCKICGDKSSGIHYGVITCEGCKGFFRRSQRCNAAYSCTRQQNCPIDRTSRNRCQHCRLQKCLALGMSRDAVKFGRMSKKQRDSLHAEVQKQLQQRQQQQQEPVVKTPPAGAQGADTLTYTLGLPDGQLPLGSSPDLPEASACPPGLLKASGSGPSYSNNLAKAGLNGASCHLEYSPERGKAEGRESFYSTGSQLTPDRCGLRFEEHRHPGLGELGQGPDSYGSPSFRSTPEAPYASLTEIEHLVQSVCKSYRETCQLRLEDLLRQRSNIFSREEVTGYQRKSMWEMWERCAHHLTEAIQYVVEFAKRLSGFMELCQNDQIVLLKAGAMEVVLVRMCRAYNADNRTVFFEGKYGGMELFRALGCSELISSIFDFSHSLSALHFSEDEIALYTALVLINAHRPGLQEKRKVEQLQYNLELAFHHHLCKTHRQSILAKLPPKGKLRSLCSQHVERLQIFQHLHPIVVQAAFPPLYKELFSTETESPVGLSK
human Retinoic Acid Receptor beta (RARb), RARB (gene 5915), sequence (P10826 whole entry, looked up, the tested form may be a part): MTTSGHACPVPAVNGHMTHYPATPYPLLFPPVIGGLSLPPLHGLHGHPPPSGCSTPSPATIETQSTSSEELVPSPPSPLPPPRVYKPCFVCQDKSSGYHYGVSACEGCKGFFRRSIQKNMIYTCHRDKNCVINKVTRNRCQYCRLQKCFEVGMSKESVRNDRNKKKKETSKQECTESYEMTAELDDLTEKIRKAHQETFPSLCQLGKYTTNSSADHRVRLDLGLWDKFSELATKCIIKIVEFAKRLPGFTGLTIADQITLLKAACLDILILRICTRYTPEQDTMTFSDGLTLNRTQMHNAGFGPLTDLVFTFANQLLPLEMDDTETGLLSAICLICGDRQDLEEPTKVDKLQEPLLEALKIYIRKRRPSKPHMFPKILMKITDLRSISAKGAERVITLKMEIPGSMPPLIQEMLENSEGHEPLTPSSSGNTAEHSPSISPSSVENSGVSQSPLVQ
human Peroxisome Proliferator-activated Receptor delta (PPARd), PPARD (gene 5467), sequence (Q03181 whole entry, looked up, the tested form may be a part): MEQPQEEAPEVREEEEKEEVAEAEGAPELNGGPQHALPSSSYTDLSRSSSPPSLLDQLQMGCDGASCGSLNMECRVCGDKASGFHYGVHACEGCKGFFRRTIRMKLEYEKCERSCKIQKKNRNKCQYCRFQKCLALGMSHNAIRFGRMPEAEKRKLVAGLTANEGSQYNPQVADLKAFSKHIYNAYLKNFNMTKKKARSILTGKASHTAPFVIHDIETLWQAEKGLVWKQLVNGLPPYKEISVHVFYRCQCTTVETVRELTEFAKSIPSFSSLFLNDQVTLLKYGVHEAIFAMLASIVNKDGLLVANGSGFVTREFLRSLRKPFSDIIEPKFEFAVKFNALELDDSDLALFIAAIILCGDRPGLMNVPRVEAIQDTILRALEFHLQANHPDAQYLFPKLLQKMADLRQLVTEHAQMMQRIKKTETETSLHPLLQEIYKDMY
Peroxisome proliferator-activated receptor gamma (Homo sapiens), sequence (P37231 whole entry, looked up): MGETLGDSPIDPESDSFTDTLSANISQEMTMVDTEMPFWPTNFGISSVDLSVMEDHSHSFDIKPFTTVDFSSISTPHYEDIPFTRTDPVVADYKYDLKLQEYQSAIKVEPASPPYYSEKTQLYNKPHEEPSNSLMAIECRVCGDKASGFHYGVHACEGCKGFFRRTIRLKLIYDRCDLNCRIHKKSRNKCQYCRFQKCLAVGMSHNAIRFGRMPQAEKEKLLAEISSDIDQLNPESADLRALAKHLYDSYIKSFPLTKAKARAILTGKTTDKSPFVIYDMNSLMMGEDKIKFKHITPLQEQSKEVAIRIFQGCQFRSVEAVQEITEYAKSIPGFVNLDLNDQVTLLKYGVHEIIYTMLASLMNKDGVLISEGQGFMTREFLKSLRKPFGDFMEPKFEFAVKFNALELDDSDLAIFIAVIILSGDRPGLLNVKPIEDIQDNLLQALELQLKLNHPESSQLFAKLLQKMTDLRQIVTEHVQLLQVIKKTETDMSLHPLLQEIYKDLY
Nuclear receptor subfamily 1 group I member 2 (Homo sapiens), sequence (O75469 whole entry, looked up, the tested form may be a part): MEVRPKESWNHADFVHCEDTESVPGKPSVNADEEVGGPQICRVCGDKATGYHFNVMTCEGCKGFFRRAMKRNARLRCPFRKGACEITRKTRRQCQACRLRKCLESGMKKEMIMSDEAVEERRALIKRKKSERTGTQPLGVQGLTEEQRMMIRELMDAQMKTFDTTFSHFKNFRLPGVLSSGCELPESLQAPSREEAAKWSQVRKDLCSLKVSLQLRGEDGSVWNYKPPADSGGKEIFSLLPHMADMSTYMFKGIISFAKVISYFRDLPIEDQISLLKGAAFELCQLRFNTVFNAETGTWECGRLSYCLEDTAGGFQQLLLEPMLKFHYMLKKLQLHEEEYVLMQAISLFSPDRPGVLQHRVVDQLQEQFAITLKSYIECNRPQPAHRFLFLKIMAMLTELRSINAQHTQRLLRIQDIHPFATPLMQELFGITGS

C[C@@H]1C[C@H]2[C@@H]3CCC4=CC(=O)C=C[C@]4(C)[C@@]3(F)[C@@H](O)C[C@]2(C)[C@@]1(O)C(=O)COP(=O)(O)O
AC50 [1]: 8.66 µM (active)
outcome [1]: inactive
outcome [2]: inactive
outcome [3]: inactive
outcome [4]: inactive
outcome [5]: inactive
outcome [6]: inactive
outcome [7]: inactive
outcome [8]: inactive

CCCCC(CC)COC(=O)CCCCC(=O)OCC(CC)CCCC (configuration not stated)
outcome [1]: inactive
outcome [2]: inactive
outcome [3]: inactive
outcome [4]: inactive
outcome [9]: inactive
outcome [5]: inactive
outcome [6]: inactive
outcome [7]: inactive
outcome [10]: inactive

CCCCCCCCCCCCc1ccccc1S(=O)(=O)O
outcome [1]: inactive
outcome [2]: inactive
outcome [4]: inactive
outcome [9]: inactive
AC50 [5]: 32.3 µM (active)
outcome [6]: inactive
AC50 [7]: 3.52 µM (active)
outcome [10]: inactive
outcome [8]: inactive

C=C(C)C(=O)OCCC(F)(F)C(F)(F)C(F)(F)C(F)(F)C(F)(F)C(F)(F)F
AC50 [1]: 20 µM (active)
outcome [1]: inactive
outcome [2]: inactive
outcome [4]: inactive
AC50 [5]: 12.8 µM (active)
outcome [5]: inactive
outcome [6]: inactive
outcome [7]: inactive
outcome [8]: inactive

O=[N+]([O-])c1ccc(O)cc1
outcome [1]: inactive
outcome [2]: inactive
outcome [3]: inactive
outcome [4]: inactive
outcome [5]: inactive
outcome [6]: inactive

CCCCCCCCCCCCCC[N+](C)(C)C
AC50 [1]: 2.93 µM (active)
outcome [2]: inactive
outcome [3]: inactive
AC50 [4]: 7.59 µM (active)
outcome [9]: inactive
AC50 [5]: 1.73 µM (active)
AC50 [6]: 26.6 µM (active)
outcome [6]: inactive
outcome [7]: inactive
AC50 [10]: 36.6 µM (active)
outcome [10]: inactive
outcome [8]: inactive

COC(=O)CCCCC(=O)OC
outcome [1]: inactive
outcome [2]: inactive
outcome [3]: inactive
outcome [4]: inactive
outcome [5]: inactive
outcome [7]: inactive

COCC(C)O (configuration not stated)
outcome [1]: inactive
outcome [2]: inactive
outcome [4]: inactive
outcome [5]: inactive

CC1=C(/C=C/C(C)=C/C=C/C(C)=C/C(=O)O)C(C)(C)CCC1
AC50 [1]: 9.37 µM (active)
AC50 [2]: 100 µM (active)
outcome [2]: inactive
AC50 [3]: 56 µM (active)
outcome [3]: inactive
outcome [4]: inactive
outcome [9]: inactive
AC50 [5]: 32.8 µM (active)
AC50 [6]: 29.6 µM (active) and 10.1 µM (active)
AC50 [7]: 19.8 µM (active)
outcome [7]: inactive
outcome [10]: inactive

OCCC(F)(F)C(F)(F)C(F)(F)C(F)(F)C(F)(F)C(F)(F)F
AC50 [1]: 0.436 µM (active)
outcome [1]: inactive
outcome [2]: inactive
outcome [3]: inactive
AC50 [4]: 54.7 µM (active) and 44.7 µM (active)
outcome [4]: inactive
outcome [9]: inactive
AC50 [5]: 46.5 µM (active) and 56.6 µM (active)
outcome [5]: inactive
outcome [6]: inactive
outcome [7]: inactive
outcome [10]: inactive
outcome [8]: inactive

CCCOC(=O)c1ccc(O)cc1
outcome [1]: inactive
outcome [2]: inactive
outcome [3]: inactive
outcome [4]: inactive
outcome [9]: inactive
outcome [5]: inactive
AC50 [6]: 45.6 µM (active)
AC50 [7]: 100 µM (active)
outcome [7]: inactive
outcome [10]: inactive

CCC(=C(c1ccc(O)cc1)c1ccc(OCCN(C)C)cc1)c1ccccc1
AC50 [1]: 7.42 µM (active)
AC50 [2]: 11.8 µM (active)
outcome [2]: inactive
outcome [3]: inactive
AC50 [4]: 12.6 µM (active)
outcome [9]: inactive
AC50 [5]: 5.85 µM (active)
AC50 [6]: 10.9 µM (active) and 9.84 µM (active) and 11.1 µM (active)
outcome [6]: inactive
AC50 [7]: 3.28 µM (active) [middle of 4 runs]
outcome [10]: inactive

OC1CCC(C2CCCCC2)CC1 (configuration not stated)
outcome [1]: inactive
outcome [2]: inactive
outcome [3]: inactive
outcome [4]: inactive
outcome [9]: inactive
outcome [5]: inactive
outcome [6]: inactive
AC50 [7]: 23.9 µM (active)
outcome [7]: inactive

CCOC(=O)CC(O)(CC(=O)OCC)C(=O)OCC
outcome [1]: inactive
AC50 [2]: 34.3 µM (active)
outcome [2]: inactive
outcome [4]: inactive
outcome [5]: inactive
outcome [6]: inactive
outcome [7]: inactive
outcome [8]: inactive

Oc1cccc(O)c1
outcome [1]: inactive
outcome [2]: inactive
outcome [3]: inactive
outcome [4]: inactive
outcome [9]: inactive
outcome [5]: inactive
outcome [6]: inactive
outcome [7]: inactive
outcome [8]: inactive

NCC(F)(F)C(F)(F)C(F)(F)C(F)(F)C(F)(F)C(F)(F)C(F)(F)F
outcome [1]: inactive
outcome [2]: inactive
outcome [3]: inactive
outcome [4]: inactive
outcome [5]: inactive
outcome [6]: inactive
outcome [7]: inactive
outcome [10]: inactive

Nc1cccc2c(N)cccc12
outcome [1]: inactive
outcome [2]: inactive
outcome [3]: inactive
outcome [4]: inactive
outcome [9]: inactive
outcome [5]: inactive
outcome [6]: inactive
outcome [7]: inactive
outcome [10]: inactive

O=C(O)Cc1cc(I)c(Oc2cc(I)c(O)c(I)c2)c(I)c1
outcome [1]: inactive
AC50 [2]: 67 µM (active)
outcome [2]: inactive
outcome [3]: inactive
outcome [4]: inactive
AC50 [5]: 21.3 µM (active)
AC50 [6]: 481 nM (active) and 460 nM (active)
AC50 [7]: 13 µM (active)
outcome [7]: inactive
outcome [10]: inactive
outcome [8]: inactive

O=C(O)c1ccccc1C(c1ccc(O)cc1)c1ccc(O)cc1
outcome [1]: inactive
outcome [2]: inactive
outcome [3]: inactive
outcome [4]: inactive
outcome [9]: inactive
outcome [5]: inactive
outcome [7]: inactive
outcome [10]: inactive
outcome [8]: inactive

CCCCC(CC)COC(=O)CCCCC(=O)OCc1ccccc1 (configuration not stated)
outcome [1]: inactive
outcome [2]: inactive
outcome [3]: inactive
outcome [4]: inactive
outcome [5]: inactive
outcome [6]: inactive
AC50 [7]: 17.8 µM (active)
outcome [10]: inactive
outcome [8]: inactive

CC(=O)NC1(c2cccc(F)c2)CCN(CC[C@@]2(c3ccc(Cl)c(Cl)c3)CN(c3ccccc3)C(=O)CO2)CC1
AC50 [1]: 27.1 µM (active)
outcome [2]: inactive
outcome [3]: inactive
outcome [9]: inactive
AC50 [5]: 20.8 µM (active)
AC50 [6]: 49.1 µM (active)
AC50 [7]: 8.59 µM (active)
outcome [10]: inactive

O=c1c(-c2ccc(O)cc2)coc2cc(O)ccc12
outcome [1]: inactive
outcome [2]: inactive
outcome [3]: inactive
outcome [4]: inactive
AC50 [5]: 20 µM (active)
AC50 [6]: 27.3 µM (active) and 20.3 µM (active) and 65.3 µM (active)
outcome [7]: inactive
outcome [8]: inactive

OC1CCCCC1
outcome [1]: inactive
outcome [2]: inactive
outcome [3]: inactive
outcome [4]: inactive
outcome [5]: inactive
outcome [8]: inactive

CC(C)CCCCCCOC(=O)CCCCC(=O)OCCCCCCC(C)C
outcome [1]: inactive
outcome [2]: inactive
outcome [3]: inactive
outcome [4]: inactive
outcome [5]: inactive
outcome [6]: inactive
outcome [10]: inactive

NC(=O)N1C(=O)C(C(=O)c2cc(Cl)cs2)c2cc(F)c(Cl)cc21 (configuration not stated)
AC50 [1]: 14.9 µM (active)
outcome [2]: inactive
outcome [3]: inactive
outcome [4]: inactive
outcome [9]: inactive
AC50 [5]: 11 µM (active)
AC50 [6]: 2.71 µM (active)
AC50 [7]: 11 µM (active)
outcome [10]: inactive
outcome [8]: inactive

Cc1cc(C)c(O)c(C)c1
outcome [1]: inactive
outcome [2]: inactive
outcome [4]: inactive
outcome [9]: inactive
outcome [5]: inactive
outcome [6]: inactive
outcome [7]: inactive
outcome [10]: inactive
outcome [8]: inactive

CN(C)C=O
outcome [1]: inactive
outcome [2]: inactive
outcome [4]: inactive
outcome [9]: inactive
outcome [5]: inactive
outcome [6]: inactive
outcome [8]: inactive

NC(=O)N(O)[C@@H]1C=C[C@H](Oc2cccc(Oc3ccc(F)cc3)c2)C1
outcome [1]: inactive
outcome [2]: inactive
outcome [3]: inactive
outcome [4]: inactive
outcome [9]: inactive
AC50 [5]: 9.97 µM (active)
AC50 [6]: 10.1 µM (active)
AC50 [7]: 7.33 µM (active)
outcome [10]: inactive

CCN(CC)CCNc1ccc(CNC=O)c2sc3ccc(OC)cc3c(=O)c12
AC50 [1]: 29.2 µM (active)
AC50 [2]: 0.878 µM (active)
outcome [3]: inactive
AC50 [4]: 30.8 µM (active)
AC50 [5]: 13.8 µM (active)
AC50 [6]: 0.718 µM (active)
AC50 [7]: 0.228 µM (active)
outcome [10]: inactive

CC(=O)CC(C)(C)O
outcome [1]: inactive
outcome [2]: inactive
outcome [3]: inactive
outcome [4]: inactive
outcome [9]: inactive
outcome [5]: inactive
outcome [6]: inactive
outcome [7]: inactive
outcome [10]: inactive
outcome [8]: inactive

CCCCCCCCOC(=O)CCCCCCCCC(=O)OCCCCCCCC
outcome [1]: inactive
outcome [2]: inactive
outcome [3]: inactive
outcome [4]: inactive
outcome [5]: inactive
outcome [6]: inactive
outcome [8]: inactive
